Read-outs that look alike come from different tables or passages of the source.

Common to all, as to design: species or system human, MV4-11 + K-562 + COLO205 + SK-N-BE2 + OVCAR-8
The test system of test [1] is RPS6KB1. As to conditions: read-out: apparent Kd, compound concentrations: 100 nM and 1000 nM (sheet 'Samples'), n = 1.
The test system of test [2] is ABL1. As to conditions: read-out: apparent Kd, n = 1.
In test [3] the test system is MAP3K11. The note with it: read-out: apparent Kd, n = 1.
The subject of test [4] is MAPK14. The note with it: read-out: apparent Kd, n = 1.
Test [5] relates to ABL2. As to conditions: read-out: apparent Kd, n = 1.
For test [6], the system named is ACVR1B. As to conditions: read-out: apparent Kd, n = 1.
For test [7], the system named is AURKB. As to conditions: read-out: apparent Kd, n = 1.
Test [8] deals with BTK. As to conditions: read-out: apparent Kd, n = 1.
The subject of test [9] is CDC42BPB. The note with it: read-out: apparent Kd; compound concentrations: 100 nM and 1000 nM (sheet 'Samples'), CATDS: 4.0403129227197304E-3; n = 1.
For test [10], the system named is CIT. As to conditions: read-out: apparent Kd, n = 1.
For test [11], the system named is EPHB1. The note with it: read-out: apparent Kd, n = 1.
For test [12], the system named is IRAK3. As to conditions: read-out: apparent Kd, compound concentrations: 100 nM and 1000 nM (sheet 'Samples'), n = 1.
In test [13] the test system is PIK3CD. As to conditions: read-out: apparent Kd; compound concentrations: 100 nM and 1000 nM (sheet 'Samples'), CATDS: 4.6666042012861897E-2; n = 1.
In test [14] the test system is PRKCA. The note with it: read-out: apparent Kd, n = 1.
The subject of test [15] is PTK6. As to conditions: read-out: apparent Kd, n = 1.
Test [16] relates to RPS6KA3. The note with it: read-out: apparent Kd, n = 1.
In test [17] the test system is TTK. As to conditions: read-out: apparent Kd; compound concentrations: 100 nM and 1000 nM (sheet 'Samples'), CATDS: 3.8760622756019202E-3; n = 1.
The test system of test [18] is LCK. The note with it: read-out: apparent Kd, n = 1.
Test [19] has as its system PAK6. As to conditions: read-out: apparent Kd, n = 1.
Test [20] deals with NUAK2. The note with it: read-out: apparent Kd; compound concentrations:100 nM and 1000 nM (sheet 'Samples'); n = 1.
[21] abbreviates: compound concentrations:100 nM and 1000 nM (sheet 'Samples').

On to `CCn1c(-c2nonc2N)nc2c(C#CCN)ncc(OCCCN)c21.O=C(O)C(F)(F)F` [GSK561866B], for which the potency estimated from few doses in [1] (CATDS: 9.0745453411211097E-2) is 699 nM.

For `CN(c1ccc(NC(=O)N2CCN(CCCN3CCOCC3)CC2)cc1)c1ccnc(Nc2ccc(CS(C)(=O)=O)cc2)n1.Cl` [GW830899A], the potency estimated from few doses was 1300 nM in test [2] (compound concentrations: 100 nM and 1000 nM (sheet 'Samples'), CATDS: 2.13093198764688E-2); 1980 nM in test [3] (compound concentrations: 100 nM and 1000 nM (sheet 'Samples'), CATDS: 1.83131031951747E-2); 905 nM in test [4] (compound concentrations: 100 nM and 1000 nM (sheet 'Samples'), CATDS: 2.4950407737396499E-2).

Consider `Cn1ncc2c(N)ncnc21` [SKF-18267], for which the potency estimated from few doses in [2] (compound concentrations: 100 nM and 1000 nM (sheet 'Samples'), CATDS: 4.5890401321851898E-3) is 972 nM; in test [5] (compound concentrations: 100 nM and 1000 nM (sheet 'Samples'), CATDS: 5.0197498438992799E-3), 808 nM; in test [6] (compound concentrations: 100 nM and 1000 nM (sheet 'Samples'), CATDS: 5.9618595467290699E-3), 587 nM; in [7] (compound concentrations: 100 nM and 1000 nM (sheet 'Samples'), CATDS: 5.1927798123429401E-3), 756 nM; in test [8] (compound concentrations: 100 nM and 1000 nM (sheet 'Samples'), CATDS: 5.3280284172791698E-3), 720 nM; in [9], 1300 nM. Moreover, the potency estimated from few doses in test [10] (compound concentrations: 100 nM and 1000 nM (sheet 'Samples'), CATDS: 4.0396253783402704E-3) is 1300 nM; in [11] (compound concentrations: 100 nM and 1000 nM (sheet 'Samples'), CATDS: 5.0582838235080502E-3) it was 796 nM; in test [12] (CATDS: 5.6966714044827602E-3), 636 nM; in [3] (compound concentrations: 100 nM and 1000 nM (sheet 'Samples'), CATDS: 4.0610212954189503E-3) it was 1290 nM; in [4] (compound concentrations: 100 nM and 1000 nM (sheet 'Samples'), CATDS: 5.3577076045461004E-3) it was 712 nM; in test [13], 40.8 nM. The potency estimated from few doses is 1810 nM in [14] (compound concentrations: 100 nM and 1000 nM (sheet 'Samples'), CATDS: 3.58231732022705E-3); 815 nM in [15] (compound concentrations: 100 nM and 1000 nM (sheet 'Samples'), CATDS: 4.9971490936353098E-3); 1090 nM in [16] (compound concentrations: 100 nM and 1000 nM (sheet 'Samples'), CATDS: 4.3523145160936898E-3); 976 nM in test [1] (CATDS: 4.5805386510862304E-3); 1450 nM in test [17].

As for `Cl.ON=C1CCc2cc(-c3nc(C4CCNCC4)[nH]c3-c3ccncc3)ccc21` [SB-614067-R], the values for the potency estimated from few doses in [6] (setting [21]) and in test [4] (setting [21]) were 846 nM and 1160 nM, respectively.

On to `Cc1cccc(Nc2nc(N[C@H]3CCCC[C@H]3N)ncc2C(N)=O)c1.Cl` [GSK986310C], for which the potency estimated from few doses is 1800 nM in [3] (setting [21]) and 1130 nM in test [14] (setting [21]).

`Clc1cc(Cl)cc(Nc2ccnc(Nc3cc(Cl)cc(Cl)c3)n2)c1` [GSK175726A]: the potency estimated from few doses in test [2] (compound concentrations: 100 nM and 1000 nM (sheet 'Samples'), CATDS: 2.5998529843594201E-2) was 83.2 nM; in [5] (compound concentrations: 100 nM and 1000 nM (sheet 'Samples'), CATDS: 0.155143101703651), 7.68 nM; in test [7] (compound concentrations: 100 nM and 1000 nM (sheet 'Samples'), CATDS: 1.17744273258488E-2), 461 nM; in test [8] (compound concentrations: 100 nM and 1000 nM (sheet 'Samples'), CATDS: 2.6199359146872301E-2) it was 82.1 nM; in test [11] (compound concentrations: 100 nM and 1000 nM (sheet 'Samples'), CATDS: 3.1891027827673897E-2) it was 60 nM; in [18] (compound concentrations: 100 nM and 1000 nM (sheet 'Samples'), CATDS: 2.0638344047220501E-2), 125 nM. The potency estimated from few doses was 1060 nM in test [19] (compound concentrations: 100 nM and 1000 nM (sheet 'Samples'), CATDS: 9.3443297736164402E-3); 894 nM in [15] (compound concentrations: 100 nM and 1000 nM (sheet 'Samples'), CATDS: 9.7207770515578794E-3); 1660 nM in test [16] (compound concentrations: 100 nM and 1000 nM (sheet 'Samples'), CATDS: 8.5170276758985107E-3).

As for `O=C1NC(=O)C(N2CCc3ccccc32)=C1c1ccccc1Cl` [SB-373598], the potency estimated from few doses was 172 nM in test [2] (setting [21]); 329 nM in [5] (setting [21]); 466 nM in test [7] (setting [21]); 124 nM in test [8] (setting [21]); 373 nM in test [11] (setting [21]); 138 nM in test [18] (setting [21]). Besides, the potency estimated from few doses in [3] (setting [21]) is 1040 nM; in [20], 780 nM; in test [19] (setting [21]) it was 419 nM; in test [15] (setting [21]), 606 nM; in [16] (setting [21]) it was 966 nM.

As for `Cc1ccc(Nc2ccnc(Nc3ccc4c(c3)CS(=O)(=O)C4)n2)cc1O.Cl` [GW579362A], the potency estimated from few doses was 1330 nM in test [2] (compound concentrations: 100 nM and 1000 nM (sheet 'Samples'), CATDS: 2.9223994432995299E-2); 448 nM in test [5] (compound concentrations: 100 nM and 1000 nM (sheet 'Samples'), CATDS: 4.4791805431594098E-2); 446 nM in [12] (CATDS: 4.4859937900589397E-2); 1770 nM in test [3] (compound concentrations: 100 nM and 1000 nM (sheet 'Samples'), CATDS: 2.6959638591647499E-2); 1290 nM in [4] (compound concentrations: 100 nM and 1000 nM (sheet 'Samples'), CATDS: 2.9505107428945899E-2); 1200 nM in [15] (compound concentrations: 100 nM and 1000 nM (sheet 'Samples'), CATDS: 3.01604654859133E-2).

On to `CCn1c(-c2nonc2N)nc2c(C#CC(C)(C)O)nc(OCCN)cc21.CCn1c(-c2nonc2N)nc2c(C#CC(C)(C)O)nc(OCCN)cc21.Cl.Cl` [GSK902056A], for which, in test [10] (setting [21]), the potency estimated from few doses is 1340 nM.

The values above are taken from paper PMC11062922 (Nature Chemical Biology, 2023).
